Results from the supplement of paper PMC10849652.
Of roughly 7,900 targets only a part is listed; those with a hit were picked by preference. About 0.6% of all pairs of compound and target were hits.

Compound: CC1=C2C(=CC=C1)N=C(N(C2=O)C3=CC=CC=C3C)CN4C=NC5=C(N=CN=C54)N
Assay: log2 fold change, soluble protein after heating vs DMSO (PISA); higher = thermal stabilisation; K562 cells, 10 uM, 30 min; active = over 0.2 and 3.5 SD of the protein, either way, in both replicates (recomputed)
Outline: (§1)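 Thermal stability values are relative to control samples and come from duplicates. They are expressed as log2 fold changes. For measurement, K562 cells (2×10^6 cells/mL) received 10 μM compound for 30 min, and aliquots were heated for 3 min over 48°C-58°C, pooled, and extracted at 4°C in PBS with 0.5% NP-40. Soluble protein, the supernatant after 21,000xg for 90 min, was quantified by TMTpro 16plex LC-MS/MS with equalised channel sums.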

UniProt P63165, sequence (P63165 whole entry, looked up): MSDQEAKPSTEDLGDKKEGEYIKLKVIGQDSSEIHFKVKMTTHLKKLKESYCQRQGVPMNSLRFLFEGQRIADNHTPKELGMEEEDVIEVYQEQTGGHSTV
UniProt Q9NXE4, sequence (Q9NXE4 whole entry, looked up): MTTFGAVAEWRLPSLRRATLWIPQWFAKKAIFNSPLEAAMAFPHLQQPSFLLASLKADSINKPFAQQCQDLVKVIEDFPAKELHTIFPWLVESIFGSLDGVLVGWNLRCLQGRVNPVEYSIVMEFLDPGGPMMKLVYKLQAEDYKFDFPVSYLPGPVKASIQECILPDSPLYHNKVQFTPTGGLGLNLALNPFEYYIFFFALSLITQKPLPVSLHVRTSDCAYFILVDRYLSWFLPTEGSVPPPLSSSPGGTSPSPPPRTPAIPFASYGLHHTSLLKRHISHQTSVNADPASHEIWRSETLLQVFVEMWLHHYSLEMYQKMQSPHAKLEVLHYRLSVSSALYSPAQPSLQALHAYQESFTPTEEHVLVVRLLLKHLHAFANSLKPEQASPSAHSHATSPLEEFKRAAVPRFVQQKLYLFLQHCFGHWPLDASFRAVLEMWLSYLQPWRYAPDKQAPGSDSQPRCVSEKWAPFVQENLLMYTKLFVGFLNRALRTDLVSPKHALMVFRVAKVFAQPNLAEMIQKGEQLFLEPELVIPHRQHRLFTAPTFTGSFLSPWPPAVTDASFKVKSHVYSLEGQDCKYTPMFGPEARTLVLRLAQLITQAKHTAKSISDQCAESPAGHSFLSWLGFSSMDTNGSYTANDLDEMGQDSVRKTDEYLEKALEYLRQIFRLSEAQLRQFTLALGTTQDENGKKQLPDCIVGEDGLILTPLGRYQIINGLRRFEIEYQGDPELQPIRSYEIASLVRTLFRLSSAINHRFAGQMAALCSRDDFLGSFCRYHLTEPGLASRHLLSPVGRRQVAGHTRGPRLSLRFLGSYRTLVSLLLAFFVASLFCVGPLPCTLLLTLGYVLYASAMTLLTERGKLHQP
UniProt Q9Y5B9, sequence (Q9Y5B9 whole entry, looked up): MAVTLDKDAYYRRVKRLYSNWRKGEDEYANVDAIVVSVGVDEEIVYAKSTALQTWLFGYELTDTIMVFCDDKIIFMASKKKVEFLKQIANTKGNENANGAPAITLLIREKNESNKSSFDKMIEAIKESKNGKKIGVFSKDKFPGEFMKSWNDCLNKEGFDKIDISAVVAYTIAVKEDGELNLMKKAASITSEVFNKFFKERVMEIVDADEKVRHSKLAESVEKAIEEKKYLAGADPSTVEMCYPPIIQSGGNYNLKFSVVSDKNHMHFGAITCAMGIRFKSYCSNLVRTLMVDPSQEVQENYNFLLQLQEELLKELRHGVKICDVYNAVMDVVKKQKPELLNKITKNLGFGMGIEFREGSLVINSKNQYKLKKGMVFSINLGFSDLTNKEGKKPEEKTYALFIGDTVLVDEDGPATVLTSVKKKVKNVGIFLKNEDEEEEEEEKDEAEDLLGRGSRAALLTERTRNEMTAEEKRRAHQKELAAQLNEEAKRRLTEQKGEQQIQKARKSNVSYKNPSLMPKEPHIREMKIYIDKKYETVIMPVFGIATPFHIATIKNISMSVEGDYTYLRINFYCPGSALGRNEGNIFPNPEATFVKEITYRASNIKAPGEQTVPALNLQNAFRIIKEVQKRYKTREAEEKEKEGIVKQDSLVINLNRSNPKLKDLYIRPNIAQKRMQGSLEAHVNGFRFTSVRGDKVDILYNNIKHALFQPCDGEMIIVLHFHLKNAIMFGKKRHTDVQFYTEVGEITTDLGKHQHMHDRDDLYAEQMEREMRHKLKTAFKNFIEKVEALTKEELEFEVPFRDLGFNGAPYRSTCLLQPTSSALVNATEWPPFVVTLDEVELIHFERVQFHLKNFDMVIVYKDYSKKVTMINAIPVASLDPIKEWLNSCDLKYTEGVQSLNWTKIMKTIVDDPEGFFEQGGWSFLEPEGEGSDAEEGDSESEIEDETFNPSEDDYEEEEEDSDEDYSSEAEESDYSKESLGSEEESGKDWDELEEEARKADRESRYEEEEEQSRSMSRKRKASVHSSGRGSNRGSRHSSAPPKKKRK
UniProt Q969X1, sequence (Q969X1 whole entry, looked up): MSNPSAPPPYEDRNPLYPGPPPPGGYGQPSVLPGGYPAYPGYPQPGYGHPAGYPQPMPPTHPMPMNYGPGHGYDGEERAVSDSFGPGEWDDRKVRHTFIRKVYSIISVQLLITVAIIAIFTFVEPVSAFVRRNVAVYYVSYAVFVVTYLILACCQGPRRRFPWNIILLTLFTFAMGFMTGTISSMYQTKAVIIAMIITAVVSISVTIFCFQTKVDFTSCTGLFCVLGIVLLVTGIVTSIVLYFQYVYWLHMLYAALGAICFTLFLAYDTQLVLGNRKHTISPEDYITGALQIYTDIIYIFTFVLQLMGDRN
UniProt Q969G3, sequence (Q969G3 whole entry, looked up): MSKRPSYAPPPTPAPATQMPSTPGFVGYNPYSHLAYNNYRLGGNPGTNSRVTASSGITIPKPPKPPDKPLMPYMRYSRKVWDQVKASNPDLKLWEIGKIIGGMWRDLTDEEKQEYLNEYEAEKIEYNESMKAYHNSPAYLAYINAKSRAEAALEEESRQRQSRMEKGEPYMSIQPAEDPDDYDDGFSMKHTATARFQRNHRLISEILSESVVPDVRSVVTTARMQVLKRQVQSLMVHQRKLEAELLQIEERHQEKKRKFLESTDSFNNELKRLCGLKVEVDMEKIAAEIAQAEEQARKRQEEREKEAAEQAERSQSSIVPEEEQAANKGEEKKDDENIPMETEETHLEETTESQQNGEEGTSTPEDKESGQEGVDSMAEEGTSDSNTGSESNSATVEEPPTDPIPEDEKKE
UniProt Q9ULP9, sequence (Q9ULP9 whole entry, looked up): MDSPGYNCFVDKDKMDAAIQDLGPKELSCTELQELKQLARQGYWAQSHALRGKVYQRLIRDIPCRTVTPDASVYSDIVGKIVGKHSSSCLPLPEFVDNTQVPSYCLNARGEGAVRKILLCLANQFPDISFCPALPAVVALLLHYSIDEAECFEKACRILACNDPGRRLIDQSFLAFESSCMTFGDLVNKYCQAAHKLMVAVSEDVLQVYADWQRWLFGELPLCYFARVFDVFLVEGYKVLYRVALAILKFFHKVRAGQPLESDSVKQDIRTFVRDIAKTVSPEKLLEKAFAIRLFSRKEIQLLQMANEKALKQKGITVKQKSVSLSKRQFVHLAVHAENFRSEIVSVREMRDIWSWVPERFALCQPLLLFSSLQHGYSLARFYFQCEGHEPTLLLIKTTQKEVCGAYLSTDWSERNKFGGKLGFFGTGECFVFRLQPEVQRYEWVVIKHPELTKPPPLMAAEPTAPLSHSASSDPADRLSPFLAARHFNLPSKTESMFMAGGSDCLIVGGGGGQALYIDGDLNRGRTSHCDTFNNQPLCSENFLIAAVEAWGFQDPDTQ
UniProt Q13043, sequence (Q13043 whole entry, looked up): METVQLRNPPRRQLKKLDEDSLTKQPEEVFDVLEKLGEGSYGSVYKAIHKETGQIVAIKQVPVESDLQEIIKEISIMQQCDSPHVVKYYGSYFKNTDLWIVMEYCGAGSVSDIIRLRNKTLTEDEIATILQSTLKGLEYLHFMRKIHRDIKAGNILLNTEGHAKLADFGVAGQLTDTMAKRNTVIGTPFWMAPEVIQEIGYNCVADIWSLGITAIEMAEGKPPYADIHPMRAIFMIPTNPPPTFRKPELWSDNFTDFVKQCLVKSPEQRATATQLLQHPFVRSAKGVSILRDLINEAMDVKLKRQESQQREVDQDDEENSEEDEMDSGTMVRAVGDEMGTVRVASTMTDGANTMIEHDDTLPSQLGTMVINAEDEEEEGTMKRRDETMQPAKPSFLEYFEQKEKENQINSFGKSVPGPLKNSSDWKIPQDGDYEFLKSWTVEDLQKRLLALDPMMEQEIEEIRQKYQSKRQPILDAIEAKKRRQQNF
UniProt P35711, sequence (P35711 whole entry, looked up): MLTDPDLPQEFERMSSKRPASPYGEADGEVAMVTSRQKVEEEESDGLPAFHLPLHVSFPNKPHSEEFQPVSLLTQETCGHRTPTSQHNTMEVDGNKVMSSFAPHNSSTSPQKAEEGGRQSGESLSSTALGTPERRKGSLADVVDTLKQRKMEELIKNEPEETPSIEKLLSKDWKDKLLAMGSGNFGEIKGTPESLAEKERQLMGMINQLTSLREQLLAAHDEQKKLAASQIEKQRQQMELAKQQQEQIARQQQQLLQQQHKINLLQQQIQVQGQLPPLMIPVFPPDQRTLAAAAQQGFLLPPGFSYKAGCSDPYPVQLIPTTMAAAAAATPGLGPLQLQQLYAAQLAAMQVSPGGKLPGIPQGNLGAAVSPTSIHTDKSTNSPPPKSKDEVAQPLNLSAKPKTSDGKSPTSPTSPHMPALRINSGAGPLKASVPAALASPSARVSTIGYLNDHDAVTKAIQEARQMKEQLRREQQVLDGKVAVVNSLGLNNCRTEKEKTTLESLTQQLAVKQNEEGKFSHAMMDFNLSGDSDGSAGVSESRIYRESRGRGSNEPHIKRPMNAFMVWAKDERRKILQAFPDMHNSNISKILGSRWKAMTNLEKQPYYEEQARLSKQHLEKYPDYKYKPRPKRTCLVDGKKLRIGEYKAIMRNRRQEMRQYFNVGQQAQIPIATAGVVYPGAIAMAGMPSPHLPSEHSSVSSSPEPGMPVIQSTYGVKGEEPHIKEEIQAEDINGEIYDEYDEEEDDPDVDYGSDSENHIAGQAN
UniProt P05455, sequence (P05455 whole entry, looked up): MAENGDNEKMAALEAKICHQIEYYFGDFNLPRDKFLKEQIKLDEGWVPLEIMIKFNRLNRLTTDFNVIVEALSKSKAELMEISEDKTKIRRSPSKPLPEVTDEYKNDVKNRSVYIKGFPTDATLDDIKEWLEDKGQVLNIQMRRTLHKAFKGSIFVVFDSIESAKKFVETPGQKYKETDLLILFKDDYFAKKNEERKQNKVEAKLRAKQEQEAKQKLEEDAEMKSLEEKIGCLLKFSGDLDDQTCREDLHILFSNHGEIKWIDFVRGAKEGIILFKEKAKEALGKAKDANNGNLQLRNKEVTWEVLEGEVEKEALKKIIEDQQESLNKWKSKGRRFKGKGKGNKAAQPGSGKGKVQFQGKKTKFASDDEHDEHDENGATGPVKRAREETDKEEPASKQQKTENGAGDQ

Target	log2 fold change
TBC1D24 (UniProt Q9ULP9)	0.02 (inactive)
SPTBN4 (UniProt Q9H254)	0.148 (inactive)
SMPD4 isoform 4 (UniProt Q9NXE4)	0.043 (inactive)
STK4 (UniProt Q13043)	0.057 (inactive)
SUMO1 (UniProt P63165)	-0.048 (inactive)
SMARCE1 (UniProt Q969G3)	0.338 (inactive)
SP3 (UniProt Q02447)	-0.043 (inactive)
SMCHD1 (UniProt A6NHR9)	0.063 (inactive)
SUPT16H (UniProt Q9Y5B9)	0.279 (inactive)
TMBIM1 (UniProt Q969X1)	0.242 (inactive)
SOX5 (UniProt P35711)	-0.058 (inactive)

Compound: Cc1sc2c(c1C)C(c1ccc(Cl)cc1)=N[C@@H](CC(=O)OC(C)(C)C)c1nnc(C)n1-2
Assay: as above
Outline: as §1

Target	log2 fold change
SRPRA (UniProt P08240)	-0.061 (inactive)
SSB (UniProt P05455)	0.007 (inactive)
TBCD (UniProt Q9BTW9)	-0.004 (inactive)
TIPRL (UniProt O75663)	0.001 (inactive)
STAT5B (UniProt P51692)	0.033 (inactive)
SOAT1 (UniProt P35610)	0.802 (active)
SPG11 (UniProt Q96JI7)	0.24 (inactive)
STK25 (UniProt O00506)	-0.019 (inactive)
TAX1BP1 (UniProt Q86VP1)	0.029 (inactive)
THRAP3 (UniProt Q9Y2W1)	0.046 (inactive)
SYNE1 (UniProt Q8NF91)	-0.018 (inactive)
SPECC1 (UniProt Q5M775)	-0.012 (inactive)
SLC38A7 (UniProt Q9NVC3)	-0.035 (inactive)
STK38 (UniProt Q15208)	0.028 (inactive)
SLIRP (UniProt Q9GZT3)	-0.016 (inactive)
SRSF10 (UniProt O75494)	0.249 (inactive)
SMDT1 (UniProt Q9H4I9)	-0.019 (inactive)
SUPT5H (UniProt O00267)	0.001 (inactive)

Target	log2 fold change
TJP2 isoform 7 (UniProt Q9UDY2)	0.04 (inactive)
TBK1 (UniProt Q9UHD2)	0.011 (inactive)
SSRP1 (UniProt Q08945)	-0.051 (inactive)
TATDN2 (UniProt Q93075)	0.069 (inactive)
SNX2 (UniProt O60749)	-0.026 (inactive)
SPIRE1 (UniProt Q08AE8)	-0.01 (inactive)
TBC1D24 (UniProt Q9ULP9)	-0.029 (inactive)
SPTBN4 (UniProt Q9H254)	0.014 (inactive)
SMPD4 isoform 4 (UniProt Q9NXE4)	-0.034 (inactive)
STK4 (UniProt Q13043)	0.005 (inactive)
SUMO1 (UniProt P63165)	0.231 (inactive)
SMARCE1 (UniProt Q969G3)	0.111 (inactive)
SP3 (UniProt Q02447)	0.025 (inactive)
SMCHD1 (UniProt A6NHR9)	0.01 (inactive)
SUPT16H (UniProt Q9Y5B9)	-0.106 (inactive)
TMBIM1 (UniProt Q969X1)	-0.005 (inactive)
SOX5 (UniProt P35711)	-0.018 (inactive)
